Experimental data reported in PubChem BioAssay (NCI).
About 79,000 compounds went through this panel and 15% of them were active in at least one assay; those are over-represented in the sample as a whole. The source made the active and inactive calls. Cut-off read from the data, not from the text of the source: active = growth inhibition above about 70%; inactive = the rest.

Columns and labels:
[1] = NCI Yeast Anticancer Drug Screen. Data for the rad50 strain (AID 155);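 note: 0% = growth of vehicle-only cultures of the same strain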; conditions: S. cerevisiae rad50 strain growth inhibition; at 50.0 µM; active compounds read high
Procedure, shortened: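 Inhibition values express reduced yeast growth in compound-treated cultures relative to vehicle-treated controls.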

[2] = NCI Yeast Anticancer Drug Screen. Data for the mec2-1 strain (AID 157); conditions: S. cerevisiae mec2-1 strain, at 50.0 µM, active compounds read high
Procedure, shortened: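 mec2-1 yeast strain, carrying an alteration in DNA damage repair or cell cycle control, was exposed to compounds; growth inhibition was measured relative to vehicle-treated controls.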

[3] = NCI Yeast Anticancer Drug Screen. Data for the sgs1 mgt1 strain (AID 161);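 note: 0% = growth of cultures given vehicle only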; conditions: S. cerevisiae sgs1 mgt1 strain, at 50.0 µM, active compounds read high
Procedure, shortened: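 Percent growth inhibition was derived by comparing compound-exposed mutant yeast with vehicle-exposed cultures. The strain carries alterations in DNA damage repair.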

[4] = NCI Yeast Anticancer Drug Screen. Data for the cln2 rad14 strain (AID 165);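 note: 0% = growth equal to vehicle treated cultures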; conditions: S. cerevisiae cln2 rad14 strain, at 50.0 µM, active compounds read high
Procedure, shortened: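 Yeast carrying cln2 and rad14 alterations (cell cycle control and DNA damage repair) were exposed to compounds. Growth inhibition was measured against vehicle-treated controls.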

[5] = NCI Yeast Anticancer Drug Screen. Data for the bub3 strain (AID 167); conditions: S. cerevisiae bub3 mutant strain, at 50.0 µM, active compounds read high
Procedure, shortened: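 Steps: expose the mutant yeast strain to compound; grow alongside vehicle-treated cultures; measure growth; express inhibition against the vehicle cultures.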

[6] = NCI Yeast Anticancer Drug Screen. Data for the mlh1 rad18 strain (AID 175); conditions: S. cerevisiae mlh1 rad18 strain growth inhibition; at 50.0 µM; active compounds read high
Procedure, shortened: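 Growth inhibition of the yeast strain was measured after compound exposure and expressed relative to vehicle-treated controls. The strain carries defined defects in DNA damage repair.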

Measured: growth inhibition

Cn1c(=O)c2snnc2n(C)c1=O
inactive: [1] -2.75% | [2] -2.65% | [3] -2.65% | [4] -9.5% | [5] 2.9% | [6] -16.6%

COc1cc2c(cc1OC)C1=NN(c3ccccc3)C(=O)C1CC2 (stereo unspecified)
inactive: [1] 22.8% | [2] 12.6% | [3] 12.3% | [4] -7.2% | [5] 5.55% | [6] 18.8%

CCOC(=O)CCC1CCCCC1
inactive: [1] -1.1% | [2] -8.15% | [3] -19.4% | [4] 0.65% | [5] -3.2% | [6] 8.15%

O=C1NC(c2ccccc2)C1N(Cc1ccccc1)Cc1ccccc1 (stereo unspecified)
inactive: [1] 21.3% | [2] 0.55% | [3] 22.2% | [4] 11.4% | [5] 12.8% | [6] 9.8%

CC(=O)Nc1ccc(S(=O)(=O)NC(=O)NCCC(C)C)cc1
inactive: [1] 1.95% | [2] 2.45% | [3] 9.8% | [4] -20.2% | [5] 8.6% | [6] 7.85%

CCOCCOC(=O)OCCOCC
inactive: [1] 10.3% | [2] 1.9% | [3] 22.4% | [4] -4.3% | [5] 12.1% | [6] 28%

CNc1ncnc2c1cnn2-c1ccc(Cl)cc1
inactive: [1] -15.8% | [2] -6.85% | [3] -6.75% | [4] -37.4% | [5] 0.3% | [6] 4.25%

CC(C)=CC1C(C(=O)Oc2c(Cl)c(Cl)c(Cl)c(Cl)c2Cl)C1(C)C (stereo unspecified)
inactive: [1] 12.5% | [2] 6.5% | [3] 40.9% | [4] 12.2% | [5] -4.15% | [6] 31.2%

CCCCCCC(O)CCCCCCCCCCC(=O)O (stereo unspecified)
inactive: [1] -14.3% | [2] 0.1% | [3] 16.4% | [4] -25.4% | [5] -6.8% | [6] 19.7%

O=C1c2cc(F)ccc2-c2c(F)cc(F)cc21
inactive: [1] 19.9% | [2] -6.4% | [3] -2.1% | [4] 40.5% | [5] -3.85% | [6] -8.8%

Cc1cccn(C)c1=O
inactive: [1] -5% | [2] 1.9% | [3] 2.15% | [4] 2.15% | [5] 0.4% | [6] 3.05%

C[N+](C)(N)c1nc(N)c(C#N)c(C#N)c1C#N
inactive: [1] 13.6% | [2] -18.7% | [3] -10.9% | [4] -24.4% | [5] 5.1% | [6] 13.8%

SCCCCN1CCCCC1
inactive: [1] -17.2% | [2] -14.3% | [3] 5.4% | [4] -12.2% | [5] -4.45% | [6] -9.9%

COC(=O)N/N=C(\C(=O)Nc1cccc([N+](=O)[O-])c1)c1nc2ccc([N+](=O)[O-])cc2[nH]c1=O
inactive: [1] 8.65% | [2] -7.75% | [3] 25% | [4] 14.8% | [5] -17.1% | [6] -1.25%

c1ccc(C2(c3ccccc3)Oc3ccccc3O2)cc1
inactive: [1] -10.1% | [2] 3.65% | [3] -6.45% | [4] -37.5% | [5] -6.4% | [6] 7.3%

COC(=O)C1C(=C(c2ccccc2)c2ccccc2)C1c1ccccc1 (stereo unspecified)
inactive: [1] -1.75% | [2] -15.2% | [3] -11.8% | [4] -11.4% | [5] 6.85% | [6] -8.7%

c1ccc(-c2ccc(-c3ccccc3)c(-c3ccc4c(c3)CCC4)c2-c2ccccc2)cc1
inactive: [1] 14.1% | [2] 13.3% | [3] 7.25% | [4] 13.9% | [5] -3.85% | [6] 21.8%

O=C1CSC(c2cccc(F)c2)N1CCN1C(=O)CSC1c1cccc(F)c1 (stereo unspecified)
inactive: [1] 27.7% | [2] 16.7% | [3] 9.65% | [4] 20.6% | [5] 2.4% | [6] -7.5%

CC1C(O)CC23COC(=O)C2=CCCC3C1(C)CCC1=CC(=O)OC1 (stereo unspecified)
inactive: [1] -8.6% | [2] -38.9% | [3] -26.2% | [4] -7% | [5] -42% | [6] -20.9%

O=c1[nH]cc(COCCO)c(=O)[nH]1
inactive: [1] -20.1% | [2] -2.8% | [3] -19.4% | [4] 7.4% | [5] -18% | [6] 7.2%

COC(=O)C[C@@]1(C(=O)OC)[C@@H](C(=O)OC)C(C(=O)OC)=NN1C
inactive: [1] -5.35% | [2] -18.4% | [3] 0.85% | [4] -49% | [5] 18.1% | [6] -4.45%

CC1=CC(C(O)C(C)C)C(C)(Cc2ccc(C)cn2)NC1c1ccccc1 (stereo unspecified)
inactive: [1] 50.6% | [2] -6.3% | [3] 5.45% | [4] 15.2% | [5] -2.05% | [6] 0.5%

Cc1ccc(S(=O)(=O)n2cncc2CO)cc1
inactive: [1] -33.7% | [2] -26.8% | [3] -15.1% | [4] 7.55% | [5] 4.05% | [6] -10.7%

CCOC(=O)c1ccc(NC(=O)Oc2cc(C)c(Cl)c(C)c2)cc1
inactive: [1] 7.8% | [2] -3.4% | [3] 2.65% | [4] 6.35% | [5] 14.9% | [6] -3.65%

CC(C)(C)[Si](C)(C)OC1CCOC1(O)c1ccccn1 (stereo unspecified)
inactive: [1] 5.75% | [2] 0.65% | [3] 29.6% | [4] 37.1% | [5] 35.8% | [6] -8.2%

[O-]/[N+](=C\c1ccccc1)[C@H](COCc1ccccc1)c1ccccc1
inactive: [1] -21.8% | [2] -17.1% | [3] -23.8% | [4] -13.5% | [5] -2.75% | [6] -5.5%

C[N+](C)(C)c1cc(Br)c(O)c(Br)c1
inactive: [1] 1.85% | [2] 31.9% | [3] 12% | [4] -2.75% | [5] 41.2% | [6] 33%

O=Cc1sccc1NC(=O)c1ccccc1
inactive: [1] 2.65% | [2] -14.6% | [3] -18% | [4] -18.1% | [5] -7.5% | [6] 9.15%

COc1ccc(-n2nnnc2C2(Nc3ccccc3)CCN(Cc3ccccc3)CC2)cc1
inactive: [1] -22.4% | [2] -8.4% | [3] -1.4% | [4] 2.65% | [5] -2.15% | [6] 10.4%

CC1=C/C(=C(/c2cccc(S(=O)(=O)O)c2)c2cc(C)c(O)c(C(=O)O)c2)C=C(C(=O)O)C1=O
inactive: [1] 4.4% | [2] -21.8% | [3] -3.7% | [4] 25.2% | [5] -3.7% | [6] 9.05%

CCc1ccc([OH2+])c(C(=O)[O-])c1.CCc1ccc([OH2+])c(C(=O)[O-])c1.CCc1ccc([OH2+])c(C(=O)[O-])c1.CCc1ccc([OH2+])c(C(=O)[O-])c1.[Cu+2].[Cu+2]
inactive: [1] 18.9% | [2] 2.5% | [3] 21.6% | [4] 29.3% | [5] 8.75% | [6] 20.9%

CC(C)NC1(C(N)=O)CCN(Cc2ccccc2)CC1
inactive: [1] 7.85% | [2] -17.2% | [3] 8.1% | [4] -3.15% | [5] -51.9% | [6] 18.1%

COC(=O)c1ccccc1NC(=O)c1ccccc1C(=O)O
inactive: [1] 6.4% | [2] 41% | [3] 35% | [4] -6.55% | [5] 28.5% | [6] 37.2%

COc1cc(-c2oc3c(OC)c(OC)cc(O)c3c(=O)c2OC)ccc1O
inactive: [1] 11.7% | [2] -8.1% | [3] -8.7% | [4] -5.3% | [5] -9.05% | [6] -0.05%

N#C/C(=C\n1c(=S)[nH]c2ccccc21)c1nc2ccccc2s1
inactive: [1] -2.85% | [2] -4.45% | [3] -9.15% | [4] -4.15% | [5] 4.25% | [6] 36.8%

CCN(CC)/[N+]([O-])=N/OCC(C)O (stereo unspecified)
inactive: [1] 18.4% | [2] -3.45% | [3] -3.85% | [4] 8.35% | [5] 0.55% | [6] -12.5%

CCC(C)C(N=C1N=CNC2=NC=NC12)C(=O)O (stereo unspecified)
inactive: [1] 0.45% | [2] -27.8% | [3] -2.6% | [4] 6.5% | [5] -10.6% | [6] -4.1%

Nc1c([N+](=O)[O-])cc(F)cc1C(F)(F)F
inactive: [1] -5.5% | [2] -17.6% | [3] 3.6% | [4] -14.9% | [5] 5.4% | [6] 6.7%

Cc1cccnc1NCc1ccccn1
inactive: [1] 3.1% | [2] -0.9% | [3] 15.1% | [4] 4.35% | [5] 1.75% | [6] 3.35%

CCCCCCCCCCCC(=O)N(CCCCCCCCCCC(=O)O)CC(O)C(O)C(OC1OC(CO)C(O)C(O)C1O)C(O)CO (stereo unspecified)
active: [3] 85.8% | [5] 86.3%
inactive: [1] 65.3% | [2] 12.8% | [4] 32.2% | [6] 20.3%

CC1OC(OC(=O)c2ccc([N+](=O)[O-])cc2)CC(OC(=O)c2ccc([N+](=O)[O-])cc2)C1OC(=O)c1ccc([N+](=O)[O-])cc1 (stereo unspecified)
inactive: [1] 18.4% | [2] 5.45% | [3] -10.2% | [4] 24.7% | [5] 1.6% | [6] -24.8%
